Data taken from PubChem BioAssay (EPA / NIEHS).
Calls of active or inactive are those of the source. The calls were made as follows: active = hit-call score of the fitted dose curve at least 0.9, where 1 is the maximum; inactive = score below 0.9.

Legend:
Conditions in all cases: mRNA level, 48 h; actives raise or lower the signal
[1] = read-out: Insulin Like Growth Factor 1 (IGF1), IGF1 (gene 3479); test: LTEA_HepaRG_IGF1: Life Technologies and Expression Analysis (LTEA) Assay for Insulin Like Growth Factor 1 (IGF1) using HepaRG (AID 2283506)
Method in brief: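 Expression measured by TaqMan qRT-PCR on a Fluidigm array, with three housekeeping genes for normalisation, after 48 h treatment of HepaRG cells. Top concentration 100 uM with half-log steps, 0.5% DMSO vehicle, bidirectional fit.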

[2] = read-out: Intercellular Adhesion Molecule 1 (ICAM1), ICAM1 (gene 3383); test: LTEA_HepaRG_ICAM1: Life Technologies and Expression Analysis (LTEA) Assay for Intercellular Adhesion Molecule 1 (ICAM1) using HepaRG (AID 2283507)
Method in brief: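 Gain or loss of transcript in HepaRG hepatic cells is quantified by qRT-PCR after 48 h chemical exposure (up to 100 uM, half-log steps), with DMSO as baseline.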

[3] = read-out: Insulin-like growth factor-binding protein 1 (IGFBP1), IGFBP1 (gene 3484); test: LTEA_HepaRG_IGFBP1: Life Technologies and Expression Analysis (LTEA) Assay for Insulin-like growth factor-binding protein 1 (IGFBP1) using HepaRG (AID 2283508)
Method in brief: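 mRNA induction or loss was quantified by qRT-PCR after 48 h chemical exposure of human HepaRG cells, with 0.5% DMSO as vehicle and baseline. Concentration-response over eight points up to 100 uM.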

[4] = read-out: Interleukin 6 Receptor (IL6R), IL6R (gene 3570); test: LTEA_HepaRG_IL6R: Life Technologies and Expression Analysis (LTEA) Assay for Interleukin 6 Receptor (IL6R) using HepaRG (AID 2283510);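 as to AC50: differentiated human HepaRG liver cells in serum-free induction medium; TaqMan qRT-PCR signal normalized to ACTB GAPDH and POLR2A housekeeping genes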
Method in brief: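 IL6R transcript level by qRT-PCR after 48 h chemical exposure (8-point, half-log, max 100 uM, 0.5% DMSO vehicle) of HepaRG cells in serum-free induction medium. Normalized to three housekeeping genes; curves fitted in both directions relative to DMSO.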

[5] = read-out: Potassium channel subfamily K member 1 (KCNK1), KCNK1 (gene 3775); test: LTEA_HepaRG_KCNK1: Life Technologies and Expression Analysis (LTEA) Assay for Potassium channel subfamily K member 1 (KCNK1) using HepaRG (AID 2283511)
Method in brief: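 Human HepaRG cultures receive test chemicals for 48 h in 0.5% DMSO, top concentration 100 uM with half-log dilutions. Induction or suppression of KCNK1 mRNA relative to DMSO is derived by bidirectional fitting of qRT-PCR data.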

[6] = read-out: Keratin 19 (KRT19), KRT19 (gene 3880); test: LTEA_HepaRG_KRT19: Life Technologies and Expression Analysis (LTEA) Assay for Keratin 19 (KRT19) using HepaRG (AID 2283512)
Method in brief: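 Gene-expression endpoint in the human liver line HepaRG after 48 h exposure to up to 100 uM test chemical with 0.5% DMSO vehicle; KRT19 mRNA by qRT-PCR, analyzed bidirectionally versus DMSO.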

[7] = read-out: JUN Transcription Factor, JUN (gene 3725); test: LTEA_HepaRG_JUN: Life Technologies and Expression Analysis (LTEA) Assay for JUN Transcription Factor using HepaRG (AID 2283513)
Method in brief: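 mRNA measured by TaqMan qRT-PCR after 48 h chemical exposure of HepaRG cultures; normalization to three housekeeping genes. Duplicate eight-point half-log curves from 100 uM in 0.5% DMSO; gain or loss fitted against DMSO baseline.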

[8] = read-out: Lipase C (LIPC), LIPC (gene 3990); test: LTEA_HepaRG_LIPC: Life Technologies and Expression Analysis (LTEA) Assay for Lipase C (LIPC) using HepaRG (AID 2283514)
Method in brief: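 In this multiplexed gene-expression screen, human HepaRG cultures received test chemicals for 48 h across eight concentrations with 100 uM highest, in duplicate. Values reflect LIPC mRNA induction or suppression versus DMSO vehicle, from normalized qRT-PCR.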

[9] = read-out: MicroRNA 122 (MIR122), gene 406906; test: LTEA_HepaRG_MIR122: Life Technologies and Expression Analysis (LTEA) Assay for MicroRNA 122 (MIR122) using HepaRG (AID 2283516); also: the transcript read is the microRNA miR-122
Method in brief: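 Expression measured by microfluidic qRT-PCR with three housekeeping genes for normalisation, after 48 h treatment of HepaRG cultures. Eight concentrations (top 100 uM, half-log steps, 0.5% DMSO vehicle) in duplicate; gain or loss fitted relative to vehicle.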

[10] = read-out: matrix metalloproteinase-10 (MMP10), MMP10 (gene 4319); test: LTEA_HepaRG_MMP10: Life Technologies and Expression Analysis (LTEA) Assay for matrix metalloproteinase-10 (MMP10) using HepaRG (AID 2283517)
Method in brief: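 In differentiated HepaRG cultures kept in 0.5% DMSO, test chemicals act for 48 h over an eight-point range with a top dose of 100 uM. Expression is then quantified by TaqMan RT-PCR against ACTB, GAPDH and POLR2A.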

[11] = read-out: MYC, MYC (gene 4609); test: LTEA_HepaRG_MYC: Life Technologies and Expression Analysis (LTEA) Assay for MYC using HepaRG (AID 2283518)
Method in brief: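 Cells are thawed, plated and cultured 48 h, then treated for 48 h with test chemicals (eight half-log concentrations from 100 uM, 0.5% DMSO vehicle). RNA is isolated and MYC expression quantified by qRT-PCR against three housekeeping genes.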

[12] = read-out: matrix metalloproteinase-3 (MMP3), MMP3 (gene 4314); test: LTEA_HepaRG_MMP3: Life Technologies and Expression Analysis (LTEA) Assay for matrix metalloproteinase-3 (MMP3) using HepaRG (AID 2283519)
Method in brief: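 Human liver HepaRG cultures received chemicals (top concentration 100 uM, 0.5% DMSO) for 48 h in duplicate. MMP3 mRNA induction or loss was then assessed via TaqMan qRT-PCR with housekeeping-gene normalisation.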

[13] = read-out: Paternally Expressed 10 (PEG10), PEG10 (gene 23089); test: LTEA_HepaRG_PEG10: Life Technologies and Expression Analysis (LTEA) Assay for Paternally Expressed 10 (PEG10) using HepaRG (AID 2283520);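 as to AC50: differentiated HepaRG human liver cells in serum-free induction medium with 0.5% DMSO; PEG10 transcript by qRT-PCR normalised to ACTB GAPDH and POLR2A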
Method in brief: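 PEG10 transcript measured by Fluidigm qRT-PCR, normalized to three housekeeping genes, in HepaRG cells treated 48 h (highest 100 uM, half-log steps, 0.5% DMSO vehicle). Cells plated 48 h before switching to serum-free induction medium.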

[14] = read-out: Nuclear factor NF-kappa-B p105 subunit (Homo sapiens) (UniProt P19838); test: LTEA_HepaRG_NFKB1: Life Technologies and Expression Analysis (LTEA) Assay for Nuclear Factor Kappa B Subunit 1 (NFKB1) using HepaRG (AID 2283521);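 also: differentiated human HepaRG liver cells in serum-free induction medium; TaqMan qRT-PCR transcript normalised to ACTB GAPDH and POLR2A housekeeping genes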
Method in brief: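 HepaRG, 48 h exposure; 8-pt half-log series from 100 uM in 0.5% DMSO; duplicates. Readout: NFKB1 mRNA by qRT-PCR (Fluidigm arrays), housekeeping-normalized. Gain/loss fit vs DMSO baseline.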

[15] = read-out: Protein phosphatase 2A (PPP2R4), PTPA (gene 5524); test: LTEA_HepaRG_PPP2R4: Life Technologies and Expression Analysis (LTEA) Assay for Protein phosphatase 2A (PPP2R4) using HepaRG (AID 2283522)
Method in brief: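 Expression was quantified by Fluidigm qRT-PCR normalised to three housekeeping genes after 48 h treatment. Human HepaRG cells received an 8-point series from 100 µM downward by half-logs, in duplicate with 0.5% DMSO vehicle and 1 mM phenobarbital as induction control.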

[16] = read-out: Phosphatase and tensin (PTEN), PTEN (gene 5728); test: LTEA_HepaRG_PTEN: Life Technologies and Expression Analysis (LTEA) Assay for Phosphatase and tensin (PTEN) using HepaRG (AID 2283523)
Method in brief: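 Expression of PTEN is quantified in the human liver line HepaRG following two days of dosing (top concentration 100 uM, half-log dilutions, 0.5% DMSO). Values derive from bidirectional curve fitting relative to DMSO controls.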

[17] = read-out: solute carrier (SLC22A1), SLC22A1 (gene 6580); test: LTEA_HepaRG_SLC22A1: Life Technologies and Expression Analysis (LTEA) Assay for solute carrier (SLC22A1) using HepaRG (AID 2283524);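 as to AC50: differentiated human HepaRG liver cells in serum-free induction medium; TaqMan qRT-PCR normalized to ACTB GAPDH and POLR2A housekeeping genes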
Method in brief: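 Transcript induction or suppression of SLC22A1 in human HepaRG cultures is scored after 48 h chemical treatment, with DMSO (0.5%) as baseline for bidirectional fitting. Concentrations span eight half-log points topping at 100 uM.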

[18] = read-out: Pyruvate Dehydrogenase Kinase 4 (PDK4), PDK4 (gene 5166); test: LTEA_HepaRG_PDK4: Life Technologies and Expression Analysis (LTEA) Assay for Pyruvate Dehydrogenase Kinase 4 (PDK4) using HepaRG (AID 2283525)
Method in brief: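 Eight-point, half-log concentration series (max 100 uM, 0.5% DMSO) applied to differentiated HepaRG cells for 48 h in duplicate. Endpoint: PDK4 mRNA induction or repression by qRT-PCR against DMSO baseline.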

[19] = read-out: Interleukin 6 (IL6), IL6 (gene 3569); test: LTEA_HepaRG_IL6: Life Technologies and Expression Analysis (LTEA) Assay for Interleukin 6 (IL6) using HepaRG (AID 2283509)
Method in brief: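 Changes in IL6 mRNA, up or down relative to 0.5% DMSO controls, were derived from concentration-response curves in human HepaRG cells treated for 48 h at up to 100 uM, with ACTB, GAPDH and POLR2A as normalizers.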

[20] = read-out: Lipoprotein lipase (LPL), LPL (gene 4023); test: LTEA_HepaRG_LPL: Life Technologies and Expression Analysis (LTEA) Assay for Lipoprotein lipase (LPL) using HepaRG (AID 2283515)
Method in brief: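 Concentration-response testing used half-log steps from 100 uM in 0.5% DMSO on human HepaRG cells, 48 h, duplicate wells. Phenobarbital 1 mM served as induction control; LPL mRNA was normalized to ACTB, GAPDH, POLR2A.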

Measured: AC50

Sequence of Nuclear factor NF-kappa-B p105 subunit (Homo sapiens) (P19838 whole entry, looked up): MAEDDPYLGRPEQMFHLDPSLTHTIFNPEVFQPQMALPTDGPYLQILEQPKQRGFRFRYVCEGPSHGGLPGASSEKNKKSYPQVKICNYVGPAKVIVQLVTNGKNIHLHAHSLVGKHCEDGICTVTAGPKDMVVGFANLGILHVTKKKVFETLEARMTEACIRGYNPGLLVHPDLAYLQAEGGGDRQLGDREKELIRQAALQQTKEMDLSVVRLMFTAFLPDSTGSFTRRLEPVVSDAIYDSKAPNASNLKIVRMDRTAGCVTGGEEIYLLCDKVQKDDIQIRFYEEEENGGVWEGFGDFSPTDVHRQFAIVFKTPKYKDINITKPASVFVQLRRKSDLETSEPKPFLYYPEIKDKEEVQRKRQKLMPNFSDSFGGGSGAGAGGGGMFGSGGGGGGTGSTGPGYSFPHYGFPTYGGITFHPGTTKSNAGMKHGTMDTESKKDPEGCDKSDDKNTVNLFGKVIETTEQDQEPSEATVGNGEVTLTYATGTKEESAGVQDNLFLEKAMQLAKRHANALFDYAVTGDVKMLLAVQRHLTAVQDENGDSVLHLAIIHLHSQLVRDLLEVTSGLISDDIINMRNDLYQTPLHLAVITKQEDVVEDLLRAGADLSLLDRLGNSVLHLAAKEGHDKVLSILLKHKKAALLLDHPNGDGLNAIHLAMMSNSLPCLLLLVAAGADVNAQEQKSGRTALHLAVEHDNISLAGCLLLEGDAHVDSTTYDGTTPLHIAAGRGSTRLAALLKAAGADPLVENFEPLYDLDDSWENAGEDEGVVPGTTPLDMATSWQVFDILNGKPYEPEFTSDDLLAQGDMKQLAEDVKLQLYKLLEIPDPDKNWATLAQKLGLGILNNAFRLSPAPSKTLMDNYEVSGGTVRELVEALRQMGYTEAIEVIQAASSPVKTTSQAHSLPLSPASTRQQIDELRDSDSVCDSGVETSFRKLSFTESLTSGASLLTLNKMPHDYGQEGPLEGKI

CCN(Cc1c(F)cccc1Cl)c1c([N+](=O)[O-])cc(C(F)(F)F)cc1[N+](=O)[O-]
active: [1] 50 µM | [3] 28.8 µM | [6] 18.1 µM | [8] 50 µM | [11] 50 µM | [13] 15.2 µM | [17] 29.6 µM
not listed: [19] | [20]
inactive: all other assays above

O=C(Nc1ccc([N+](=O)[O-])cc1Cl)c1cc(Cl)ccc1O
inactive: [9] | [14]
active: [1] 3.59 µM | [2] 6.3 µM | [3] 2.13 µM | [19] 3.29 µM | [4] 2.13 µM | [5] 4.02 µM | [6] 1.48 µM | [7] 2.42 µM | [10] 3.43 µM | [11] 2.28 µM | [12] 4.24 µM | [13] 1.99 µM | [15] 3.47 µM | [16] 4.53 µM | [17] 5.5 µM | [18] 4.31 µM

c1ccc2[nH]c(-c3cscn3)nc2c1
active: [3] 29 µM | [6] 35.2 µM | [11] 40 µM | [13] 26.6 µM | [18] 15.8 µM
not listed: [8] | [19]
inactive: all other assays above

COC(=O)CSc1cc(N=c2sc(=O)n3n2CCCC3)c(F)cc1Cl
not listed: [14] | [19] | [20]
inactive: all other assays above

CCCCC(CC)COC(=O)c1ccccc1C(=O)O (stereo not drawn)
active: [1] 50.8 µM | [18] 79.9 µM
not listed: [8] | [14]
inactive: all other assays above

CC(C)CCCCCCc1ccc(O)cc1
not listed: [8]
inactive: all other assays above
